This excerpt belongs to a sample that is enriched for hits.
Ins promoter up: MIN6 insulin promoter up-regulation; MIN6 insulin promoter-GFP reporter, high-content imaging; active compounds read high; z-score at 5 µM; 190,000 tested, 0.3% active;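 active = z-score above 3 at 5 µM with at least 500 cells counted in the well; inconclusive = wells under 500 cells, flagged as cytotoxic or low count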
ROMK primary: modulates human ROMK potassium channel activity; Tet-inducible ROMK, thallium flux fluorescence; actives lie on both sides; B-score at 10 µM; 130,000 tested, 2% active; AID 1918;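 active = signal ratio slope over the read window, or its plate-corrected B-score, at least 3 SD from the plate mean, either direction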;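 also: B-score of the F/F0 ratio slope over 7 to 12 s after thallium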
Target sequence (P48048 whole entry, looked up): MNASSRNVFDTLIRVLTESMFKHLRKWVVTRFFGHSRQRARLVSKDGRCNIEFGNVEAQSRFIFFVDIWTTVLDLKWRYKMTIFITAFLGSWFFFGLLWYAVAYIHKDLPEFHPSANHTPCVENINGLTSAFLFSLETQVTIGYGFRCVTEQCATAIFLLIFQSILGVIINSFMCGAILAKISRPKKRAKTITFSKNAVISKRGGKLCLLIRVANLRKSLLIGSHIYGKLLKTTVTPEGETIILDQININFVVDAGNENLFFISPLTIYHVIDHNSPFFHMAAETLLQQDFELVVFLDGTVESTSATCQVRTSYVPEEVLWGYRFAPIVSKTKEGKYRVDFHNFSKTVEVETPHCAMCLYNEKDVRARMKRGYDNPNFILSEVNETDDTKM
HSV augment: increases HSV replication in cells. HSV replication augmentation in cells, fold increase. maximum fold increase. 220,000 tested, 0.005% active; in the data active = maximum fold increase above about 1.5; inconclusive = no clear call, values can overlap the other calls; tested in PC3 cells
Insulin prom inh: TRM-6 insulin promoter activity inhibition | TRM-6 cells (human fetal islet line), insulin promoter-eGFP reporter, imaging; reporter expression induced with tamoxifen | inhibition, % at 2 µM | 130,000 tested, 0.9% active;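 active = inhibition above the mean plus 3 SD, with well images judged a real hit on visual review, cut at about 60% in these data, passing the limit was not always enough; inconclusive = inhibition over the cutoff but images rejected on review; inactive = inhibition not above the cutoff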
TbHK1 inh: T. brucei hexokinase 1 inhibition; recombinant TbHK1, G6PDH-coupled NADH A340; inhibition, % at 10 µM; 220,000 tested, 0.11% active; AID 1430;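 active = inhibition of 50% or more in the single-dose primary screen; inactive = inhibition below 50%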
ROMK hit retest: confirmation of human ROMK potassium channel modulators; ROMK thallium flux, fluorescence ratio; active compounds read low; 3,000 tested, 54% active; normalized thallium flux (F/F0 slope) at 10 µM; shares compounds with ROMK primary;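 active = Flux at 10 µM at least 3 SD below or above vehicle control mean in one or both replicates; inconclusive = no clear call, values can overlap the other calls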
Numbers without * were called inactive; i = inactive; ? = inconclusive; nt = not tested or not shown.

SMILES	Ins promoter up	ROMK primary	HSV augment	Insulin prom inh	TbHK1 inh	ROMK hit retest
CCOC(=O)c1cc(-c2ccc(/C=N\n3cnnc3)o2)ccc1Cl	-0.14	nt	i	30	-50	0.066*
CC(=O)Nc1cccc(C(=O)/C=C/c2ccc(N(C)C)cc2)c1	nt	-3.7*	i	-23	-2	0.048*
O=C(Cc1cc(=O)[nH]c(=O)[nH]1)NCc1ccccc1	0.24	-0.024	nt	46	-2	nt
CCOC(=O)c1c(CSc2ccccc2)n(C)c2cc(Br)c(OCC(O)CNC(CO)(CO)CO)cc12 (stereo not given)	-0.33	-5.2*	i	-36	-4	0.056*
CCS(=O)(=O)N1CCN(c2ccc([N+](=O)[O-])c(NCC3CCCO3)c2)CC1 (stereo not given)	0.45	1.4	i	nt	-11	nt
CN(C)S(=O)(=O)c1ccc(Cl)c(NC(=O)CN2CCN(Cc3ccc4c(c3)OCO4)CC2)c1	-1.4	nt	i	nt	-19	nt
COc1ccc2c(Cl)c(C(=O)N/N=C/c3ccc4c(c3)OCO4)sc2c1	0.87	0.05	i	nt	-2	nt
N=C1/C(=C\c2ccc(-c3cc(Cl)cc(Cl)c3)o2)C(=O)N=C2SC=C(c3ccccc3)N12	0.22	nt	i	nt	20	nt
S=C1NCCC12C(=S)Nc1ccccc12 (stereo not given)	nt	nt	i	nt	nt	nt
O=[N+]([O-])c1c(Nc2ccccn2)cc(Cl)c2nonc12	0.15	-8.6*	i	nt	-20	0.043*
CC(=O)c1c(OC(=O)c2ccco2)c2ccccc2n1C	0.59	nt	nt	nt	-21	nt
CC(C)(C)n1nc(C2CC2)cc1NC(=O)Nc1ccc(Cl)cc1	-0.31	nt	i	nt	4	0.078
Cc1cc(-c2ccccc2C(=O)O)on1	1.1	nt	i	nt	1	nt
CC(C)c1ccc(Nc2nnns2)cc1	-0.49	-1	i	nt	-8	nt
O=C1c2[nH]nc(-c3ccccc3O)c2C(c2ccc(F)cc2)N1CC1CCCO1 (stereo not given)	-0.41	-1.3	i	nt	-1	nt
COc1ccc(C(=O)COc2ccc(C)cc2NC(C)=O)cc1	-0.35	nt	i	nt	-5	nt
Cn1cccc1C(=O)OCC(=O)N1c2ccccc2NC(=O)C1(C)C	0.34	0.81	i	nt	7	nt
C#CCOCCOCCOCCNc1nc(N2CCN(C(=O)[C@H]([C@@H](C)O)n3cc(CCCCN)nn3)CC2)nc(N2CCN(C(=O)[C@H](Cc3ccc(O)cc3)n3cc(CCO)nn3)CC2)n1	0.43	2*	i	-9	-7	0.083
O=C(NC(=S)N1CCN(c2ccccn2)CC1)c1ccco1	1.1	nt	i	nt	-4	nt
CC1CC(N(C(=O)C2CC2)c2ccccc2)c2ccccc2N1C(=O)C1CC1 (stereo not given)	-0.57	-3.4*	i	12	21	0.058*
COc1ccccc1NS(=O)(=O)c1cc(C(=O)NCCC(C)C)ccc1F	0.47	1.4	i	nt	1	nt
COc1ccc(C(=O)Nn2c(SCC(=O)N3CCC(C)CC3)nc3ccccc3c2=O)cc1	nt	nt	i	11	2	nt
COc1ccccc1-c1cc(C(=O)NCCc2ccccc2)no1	nt	3.5*	i	-38	-10	0.076
CS(=O)(=O)N1CC(C(=O)NC2CCCC2)Oc2ccc(Cl)cc21 (stereo not given)	-0.14	nt	i	-17	2	nt
COc1ccc2c(Cl)c(C(=O)N/N=C3\CCCC(=O)C3)sc2c1	-0.11	-3.1*	?	nt	-20	0.074
SMILES	Ins promoter up	ROMK primary	HSV augment	Insulin prom inh	TbHK1 inh	ROMK hit retest
CCOc1ccc(/C=N/n2cnnc2)cc1	-0.94	nt	i	25	-8	nt
N#Cc1c2ccc(OCC(N)=O)cc2n2ccccc12	0.15	-3.2*	i	-60	-7	0.051*
Cc1ccc(S(=O)(=O)N2CCCOC2CNC(=O)C(=O)NC2CCCCC2)cc1 (stereo not given)	-0.86	-0.73	i	28	0	nt
O=C(CSc1nc2ccccc2s1)NCc1ccc2c(c1)OCO2	0.23	nt	i	-30	28	nt
COc1ccc(CN(C)C2CCCCC2)c(C)c1C	0.37	-4*	i	13	4	0.068*
CC1CCCCN1C(=O)Cn1cc(C=O)c2ccccc21 (stereo not given)	-0.32	-1.1	i	13	1	nt
Cc1ccc(NC(=S)/C(=C(\[O-])c2ccc(C)c([N+](=O)[O-])c2)[n+]2ccccc2)cc1C	-0.01	nt	i	-9	-13	nt
CC1CCCCC1NC(=S)NC(=O)c1sc2ccccc2c1Cl (stereo not given)	-0.37	-0.025	i	nt	-9	nt
COc1cccc(-c2csc(N3CCN(C(=O)Nc4ccccc4Cl)CC3)n2)c1	-0.54	-0.44	i	nt	-1	nt
COc1cccc(C2CCCN2Cc2nc(-c3cnccn3)no2)c1 (stereo not given)	nt	0.86	i	nt	-8	nt
Cc1cc(C)cc(NC(=O)N2CCN(C/C=C/c3ccccc3)CC2)c1	0.08	-4.2*	i	nt	-6	0.067*
CCOC(=O)C1CCCN(C(=O)c2cnn3c(C(F)F)cc(-c4ccc(C)cc4)nc23)C1 (stereo not given)	0.12	nt	i	nt	-26	0.073
Cc1nn(C)cc1CN(C)C(=O)c1cc(-c2ccccc2)nc2ccc(Br)cc12	-0.4	0.039	i	nt	-21	0.058*
CCCCCCCC[n+]1cccc2c3ccccc3ccc21	?	nt	i	-57	-12	0.052*
CCC(C)(C)NC(=O)C(c1cccc(OC)c1OC)N(CCC(C)C)C(=O)CCC(=O)Nc1cc(C)on1 (stereo not given)	0.17	-2.5*	i	nt	-8	0.063*
Cc1ccc(NS(=O)(=O)c2cc3c4c(cccc4c2)C(=O)NC3=O)cc1	-0.36	1.7*	i	nt	-4	?
CCN(CC)CCNC(=O)c1ccc(NC(=O)c2ccc(F)cc2F)cc1	1.4	-0.87	i	nt	-2	nt
O=C(CN1C(=O)NC2(CCCC2)C1=O)N1CCc2ccccc2C1	1	2.2*	i	nt	0	0.087
CC(C)(C)Nc1nc(NN)nc(NC(C)(C)C)n1	0.67	-5.2*	i	nt	7	0.051*
Cc1ccc(NS(=O)(=O)c2cc([N+](=O)[O-])ccc2NNC(=S)Nc2cc(C)ccc2C)c(C)c1	-1.5	nt	i	8	16	0.064*
COc1ccccc1CN=Cc1[nH]c2ccc(Br)c(Cl)c2c1O	nt	-3.6*	i	nt	-10	0.044*
C=C(C)CSc1nc2sc3c(c2c(=O)n1C1CCCCC1)CCN(C)C3	-0.83	nt	i	nt	-29	0.065*
CC(C)(C)SCCNC(=O)c1ccc(Cl)c([N+](=O)[O-])c1	0.49	0.0095	i	nt	2	nt
CC(C)CC(NC(=O)c1ccccc1)C(=O)N/N=C/c1ccco1 (stereo not given)	0.28	0.96	i	-7	5	0.086
C=CCN(CC=C)C(=S)NC(=O)c1ccc(C)c(Br)c1	-0.4	nt	i	48	31	nt
CCN(CC)S(=O)(=O)c1ccc(Cl)c(C(=O)OCC(=O)c2c(N)n(C)c(=O)n(C)c2=O)c1	-0.27	nt	i	nt	-5	nt
Cc1ccc(CNC(=O)C(Cc2ccccc2)NS(=O)(=O)c2ccc(Br)s2)cc1 (stereo not given)	-0.29	-0.5	i	-50	6	nt
CCOc1nc2ccccc2cc1C=O	-0.29	5.3*	i	nt	0	0.12*
O=C1CSC(c2cn(-c3ccccc3)nc2-c2cc3ccccc3o2)N1Cc1ccccc1 (stereo not given)	-1.3	0.21	nt	-21	-14	nt
